# Bioassay records as filed in PubChem BioAssay.
# Rows were chosen to be rich in hits. Some 12% of all compounds tested hit in one or more screens of this group.
# USP17 inh = blocks human USP17 ubiquitin-rhodamine cleavage; purified USP17, Ub-rhodamine cleavage fluorescence, 3 h; inhibition, % at 50 µM; 47,000 tested, 6.5% active
# Target sequence (A8MUK1 whole entry, looked up): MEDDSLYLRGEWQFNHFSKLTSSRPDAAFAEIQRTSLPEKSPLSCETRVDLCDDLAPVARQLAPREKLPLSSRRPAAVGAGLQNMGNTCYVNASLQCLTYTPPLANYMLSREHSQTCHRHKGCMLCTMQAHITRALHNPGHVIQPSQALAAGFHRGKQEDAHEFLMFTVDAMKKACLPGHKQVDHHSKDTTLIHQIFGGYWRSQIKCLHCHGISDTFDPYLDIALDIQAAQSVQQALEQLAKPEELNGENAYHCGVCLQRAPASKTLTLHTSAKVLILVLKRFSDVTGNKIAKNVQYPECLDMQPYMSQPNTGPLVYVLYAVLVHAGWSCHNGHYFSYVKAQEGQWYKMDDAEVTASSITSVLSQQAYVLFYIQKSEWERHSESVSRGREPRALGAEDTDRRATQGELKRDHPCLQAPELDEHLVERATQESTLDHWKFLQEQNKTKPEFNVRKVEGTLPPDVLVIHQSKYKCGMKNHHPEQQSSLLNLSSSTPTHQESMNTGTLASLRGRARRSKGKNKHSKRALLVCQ
# USP30 block = inhibitors of human USP30 deubiquitinase; Q70CQ3; purified USP30, Ub-rhodamine cleavage fluorescence; inhibition, % at 25 µM; 47,000 tested, 5.3% active
# USP8 inh = inhibitors of human USP8 deubiquitinase. purified USP8, Ub-rhodamine cleavage fluorescence, 30 min. inhibition, % at 20 µM. 47,000 tested, 4.2% active
# * hit, by the source's call; . = no result shown. Cut-off read from the data, not from the text of the source: active = inhibition above about 30%; inactive = the rest.
SMILES,USP17 inh,USP30 block,USP8 inh
COc1ccccc1NC(=O)c1[nH]nc2c1COc1ccccc1-2,-8.1,-92.8,7.5
CCCN1CCN(c2ccc(C(=O)O)cc2NS(=O)(=O)c2ccccc2)CC1,0.3,-13.3,74.2*
O=[N+]([O-])c1cccc(-c2nnc(Cc3cc(F)cc(F)c3)o2)c1,-20.2,8.1,-117.6
Cc1cc(C(=O)C2CC(=O)Nc3c2c(C)nn3-c2ccc(C)c(C)c2)c(C)s1 (stereo unspecified),-8.3,-9.8,-7.1
O=C(NCCc1ccccn1)c1cn2ccnc(-c3ccc(F)cc3)c2n1,21.3,55.9*,2.0
CC1(C2CCN(c3cccc(F)c3C#N)CC2)NC(=O)NC1=O (stereo unspecified),10.8,31.8*,0.2
NC(=O)c1cc2ccccc2nc1C1CCN(C(=O)COc2cccc(F)c2)CC1,-6.3,1.1,-5.6
COc1ccc(-c2nonc2NC(=O)C(c2ccccc2)c2ccccc2)cc1OC,0.0,50.6*,20.8
Cc1ccc(C)c(CN2C(=O)COc3ccc(C(=O)c4ccccc4C(=O)O)cc32)c1,8.8,36.1*,24.6
CCc1ccccc1NS(=O)(=O)c1ccc2c(c1)N(C(C)=O)CC(C)S2 (stereo unspecified),0.3,21.1,6.0
Cc1c(C(=O)N2CCN(C)CC2)oc2c1C(=O)CCC2,10.7,15.8,21.4
O=C(Nc1cnn(-c2ncc(N3CCCC3)cn2)c1)C1CCCO1 (stereo unspecified),19.9,-100.7,-80.1
COc1ccc(CCNC(=O)Cn2c(=O)c(C)nc3cc(C)c(C)cc32)cc1OC,4.5,23.6,7.3
Cc1cc(C)c(S(=O)(=O)Nc2cc(C(=O)O)ccc2N2CCN(C)CC2)c(C)c1,9.1,-23.9,77.2*
CC1=C(C(=O)Nc2cccnc2)C(c2cccc(OCc3ccccc3)c2)n2nnnc2N1 (stereo unspecified),10.2,21.0,36.7*
O=c1[nH]c2ccc(NCc3ccccc3OCc3ccc(Cl)cc3)cc2[nH]1,26.9,30.8*,-147.6
Cc1ccc(CNC(=O)c2c(O)c3cccc4c3n(c2=O)CC4)cc1,-10.9,-14.4,59.4*
COc1ccc(-c2c(NC(=O)C3CCCCC3)n(C)c3ccccc3c2=O)cc1,9.5,12.7,13.1
NCc1ccc([C@@H]2CN(C(=O)c3ccc4ncccc4c3)C[C@H]2c2ccn[nH]2)cc1,68.2*,.,-11.9
COc1cnc(-c2ccccn2)nc1Sc1ccccc1Cl,38.8*,87.2*,-326.3
N#Cc1ccc(N2CCC(C3CCCCCN3C(=O)C3CCOCC3)CC2)nc1 (stereo unspecified),5.1,11.8,-2.6
Cn1c(CCN2CCOCC2)nc2cc(NC(=O)c3ccc(F)cc3)ccc21,-7.7,2.3,-1.7
CNC(=O)[C@@]12CCC3(CCN(C(=O)c4cccc(OC)c4)CC3)[C@@H]1CN(C)C2,-1.7,0.4,-5.7
COc1cccc(NC(=O)Nc2nnc3ccccn23)c1,-11.6,-13.4,-34.7
COc1cccc(C2CC(c3ccccc3)=NC3(CCN(C)CC3)N2)c1O (stereo unspecified),-2.7,-15.9,19.5
SMILES,USP17 inh,USP30 block,USP8 inh
O=C(c1cnn(-c2ccc(F)cc2F)c1C1CCNCC1)N1CCN(c2ncccn2)CC1,-10.2,-22.0,-62.1
CN1C[C@@]23CN(C(=O)c4ccccn4)C[C@@H](C[C@@H]2S1(=O)=O)O3,2.1,9.2,12.6
COc1ccc(CC(=O)N2CCN(c3ccc(-n4cccn4)nn3)CC2)cc1,11.0,33.9*,22.1
COc1ccc(CCNC(=O)CN2C(=O)c3ccccc3C2c2c(C)[nH]c3ccccc23)cc1OC (stereo unspecified),-11.5,-37.2,0.4
CN(C)c1cnc(CC2CCCN(C(=O)c3ccnnc3)CC2)cn1 (stereo unspecified),7.8,9.9,-3.9
Cn1c(CN2CCCCCC2)nc2cc(NC(=O)c3ccccc3)ccc21,50.8*,-67.3,20.1
COc1cc(C#CCN2CCOCC2)c(OC)cc1C#CCN1CCOCC1,-1.3,7.2,-0.7
CCCCc1nc2sc3c(SCC(=O)Nc4ccccc4Cl)ncnc3c2c2c1CCC2,-13.0,.,0.0
Cc1cccc(NC(=O)Nc2nnc(CC(=O)NCc3ccccc3)s2)c1,72.6*,3.4,-1.4
O=C(/C=C/c1ccc(F)cc1)N1CCCc2ccccc21,1.7,15.6,-4.0
CCOc1ccc(/C=C/C(=O)Nc2nnc(C)s2)cc1,30.6*,-64.8,24.1
CCn1cc(SCC(=O)NCCc2ccc(OC)c(OC)c2)c2ccccc21,-13.9,-3.0,-1.8
COc1cc2c(cc1OC)-c1cc(N(C(C)=O)c3ccc4c5c(cccc35)CC4)nc(=O)n1CC2,37.7*,-96.2,11.6
COc1ccccc1OCCn1c(C2CC(=O)N(C(C)(C)C)C2)nc2ccccc21 (stereo unspecified),-5.6,4.4,6.4
COc1ccc(CCNS(=O)(=O)c2ccc(F)c(C(=O)Nc3ccc(Cl)cc3C(F)(F)F)c2)cc1OC,70.7*,60.6*,22.7
COc1ccc(C2C3=C(CC(C)(C)CC3=O)Nc3ccccc3N2C(=O)c2ccccc2)cc1 (stereo unspecified),35.3*,-5.1,-1.0
c1cnc(N2CCN(c3nc(-c4cccnc4)nc4ccccc34)CC2)nc1,-8.6,-20.0,2.0
COc1cccc(OC)c1C(=O)Nc1ccccc1NC(=O)c1c(OC)cccc1OC,-16.6,-7.1,-39.1
COCC(=O)N1CCCC1c1nc(C)cc(-c2ncc(C)[nH]2)n1 (stereo unspecified),-0.5,-0.3,-1.0
Cc1nc(Nc2ccc(NC(=O)c3ccco3)cc2)cc(N2CCOCC2)n1,-12.5,-17.2,-27.3
Cc1ccc2c(=O)c(C(=O)Nc3ccccc3)cn(CC(=O)NC3CCCCC3)c2n1,56.0*,9.1,-1.3
COc1ccc([C@H]2C[C@@H](NCc3cccc(C)c3OC)CC[C@]23CCC(=O)N3)cc1OC,-9.8,-5.3,-3.7
Fc1ccc(NCc2nc3ccccc3n2Cc2ccccc2)cc1,14.3,42.5*,19.9
Cn1nccc1-c1nccnc1CC1CCN(S(C)(=O)=O)CC1,-5.2,7.9,-8.8
CCCn1c(=O)[nH]c2c(C(=O)N3CCCCC3)snc2c1=O,-4.6,1.7,-4.2
SMILES,USP17 inh,USP30 block,USP8 inh
O=C(CSc1nc(=O)n2ccccc2n1)Nc1ccccc1,-3.6,-13.6,-13.3
CC(=O)c1ccc(Nc2c(C(=O)N3CCCCC3)cnc3nc(C)ccc23)cc1,-57.4,-241.2,-115.8
O=C(c1nnn(-c2ccc(F)cc2)n1)N1CCN(c2ccccc2O)CC1,1.5,17.1,15.5
Nc1c(-c2ccc3c(c2)OCO3)nc2ccccn12,7.6,.,-3.6
CS(=O)(=O)c1ccc(N2CCCN(C(=O)c3ccc(C(F)(F)F)cc3)CC2)cc1,-3.4,4.5,-6.4
O=C(c1cc(C2CC2)nn1-c1ccccc1)N1CCN(c2ccc(O)cc2)CC1,18.9,3.2,-24.8
Cc1noc(-c2cccc(=O)n2CC(=O)Nc2ccc(C)c(C)c2)n1,70.8*,14.4,4.3
N#Cc1cccc(NC(=O)Cn2cccc2-c2nc(-c3ccccc3)no2)c1,31.0*,13.1,31.0*
